# From the supplement of paper PMC6607015
# Where a name gives a salt, the structure may show the parent alone.
# What was measured:
# Settings in all cases: compound concentration in added solution (µM; 5 µl added to 20 µl cells): 10; 18 h
# A431 [1] = assay: LBPA endosome anti-LBPA integrated intensity (sum per cell), Z-score; higher = more LBPA staining
# Method in brief: (§1)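 Reported values are Z-scores from AcuityXpress normalisation of per-cell integrated LBPA or filipin staining. HeLa MZ or A431 cells (3,500/well in 20 µl) were seeded onto 5 µl of 10 µM compound solution in duplicate 384-well plates, incubated 18 h, fixed in 4% PFA, stained and imaged at 20×. MetaXpress segmentation measured the intensity over the whole cell or within LBPA endosomes.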
# HeLa MZ [2] = assay: as above
# Method in brief: as §1
# A431 [3] = assay: whole-cell filipin (free cholesterol) integrated intensity, Z-score; higher = more cholesterol staining
# Method in brief: as §1
# HeLa MZ [4] = assay: as above
# Method in brief: as §1
# A431 [5] = assay: filipin (cholesterol) integrated intensity within LBPA endosomes, Z-score; higher = more cholesterol in LBPA endosomes
# Method in brief: as §1
# HeLa MZ [6] = assay: as above
# Method in brief: as §1
Compound,LBPA endosome anti-LBPA integrated intensity (z-score) (A431 [1]),LBPA endosome anti-LBPA integrated intensity (z-score) (HeLa MZ [2]),whole-cell filipin (z-score) (A431 [3]),whole-cell filipin (z-score) (HeLa MZ [4]),filipin (z-score) (A431 [5]),filipin (z-score) (HeLa MZ [6])
Cc1cc(C(C)(C)C)cc(C)c1CC1=NCCN1 [Xylometazoline hydrochloride],-0.127,0.671,0.316,0.463,0.0924,0.303
CC[C@H](C)C(=O)O[C@H]1C[C@@H](C)C=C2C=C[C@H](C)[C@H](CC[C@@H]3C[C@@H](O)CC(=O)O3)[C@H]21 [Lovastatin],-0.976,-1.31,-0.714,-0.104,-0.696,0.121
O=C(O)c1ccccc1Nc1cccc(C(F)(F)F)c1 [Flufenamic acid],-0.586,-0.521,-0.734,-0.685,-0.54,-0.632
Nc1ccc(S(=O)(=O)Nc2cnc3ccccc3n2)cc1 [Sulfaquinoxaline sodium salt],-0.491,-0.359,-0.235,-0.279,-0.43,-0.432
C[N+]1(C)CCC(OC(=O)C(O)(c2ccccc2)C2CCCC2)C1 (configuration not stated) [Glycopyrrolate],-0.432,-0.329,-0.296,-0.075,-0.498,-0.443
CCCC(C(=O)OCCN(CC)CC)(c1ccccc1)c1ccccc1 [Proadifen hydrochloride],2.78,2.82,2.1,-0.192,2.21,1.12
O=C(c1ccc(OCCN2CCCCC2)cc1)c1c(-c2ccc(O)cc2)sc2cc(O)ccc12 [Raloxifene hydrochloride],2.74,1.35,1.48,2.28,3.61,5.61
CCCOc1ccccc1-c1nc2[nH]nnc2c(=O)[nH]1 [Zaprinast],-0.577,-0.755,-0.471,0.00218,-0.519,-0.401
CC(CN1c2ccccc2Sc2ccccc21)N(C)C (configuration not stated) [Promethazine hydrochloride],2.24,1.7,2.37,0.806,2.23,1.73
O=c1[nH]c(=O)n([C@H]2C[C@H](O)[C@@H](CO)O2)cc1C(F)(F)F [Trifluridine],-0.394,0.648,3.04,3.8,-0.544,-0.762
Cc1onc(-c2ccccc2Cl)c1C(=O)N[C@@H]1C(=O)N2[C@@H]1SC(C)(C)[C@@H]2C(=O)O [Cloxacillin sodium salt],-0.451,-0.521,-0.641,-0.277,-0.516,-0.434
CC(=O)O[C@]1(C(C)=O)CC[C@H]2[C@@H]3C=C(C)C4=CC(=O)CC[C@]4(C)[C@H]3CC[C@@]21C [Megestrol acetate],-0.482,-1.05,-0.244,0.402,-0.317,-0.342
Nc1ccc(S(=O)(=O)NC(=O)c2ccccc2)cc1 [Sulfabenzamide],-0.476,-1.38,-0.453,-0.0901,-0.451,-0.401
CCN(CC)Cc1cc(Nc2ccnc3cc(Cl)ccc23)ccc1O [Amodiaquin dihydrochloride dihydrate],2.13,2.23,0.894,-0.209,1.78,1.72
CNCC(O)c1ccc(OC(=O)C(C)(C)C)c(OC(=O)C(C)(C)C)c1 (configuration not stated) [Dipivefrin hydrochloride],0.303,-0.643,1.75,0.0389,0.224,0.0222
O=C1CC2(CCCC2)CC(=O)N1CCCCN1CCN(c2ncccn2)CC1 [Buspirone hydrochloride],-0.302,-0.586,0.536,0.427,-0.00788,0.293
c1cnc(N2CCN(Cc3ccc4c(c3)OCO4)CC2)nc1 [Piribedil hydrochloride],0.161,1.95,0.544,1.93,-0.00283,1.55
COC(=O)[C@@H]1[C@H]2C[C@H]3c4[nH]c5ccccc5c4CCN3C[C@@H]2CC[C@@H]1O [Yohimbine hydrochloride],-0.468,-0.264,-0.685,-0.575,-0.434,-0.333
O=C(O)c1cc(=O)c2c(OCC(O)COc3cccc4oc(C(=O)O)cc(=O)c34)cccc2o1 [Cromolyn disodium salt],-0.474,-0.0857,-0.438,-0.156,-0.425,-0.474
CC(=O)N1CCN(c2ccc(OCC3COC(Cn4ccnc4)(c4ccc(Cl)cc4Cl)O3)cc2)CC1 (configuration not stated) [Ketoconazole],1.81,1.94,3.72,3.7,3.52,4.06
NC[C@H]1CC[C@H](C(=O)O)CC1 [Tranexamic acid],-0.452,-0.543,-0.422,-0.896,-0.524,-0.663
NC(=O)c1ncn([C@@H]2O[C@H](CO)[C@@H](O)[C@H]2O)n1 [Ribavirin],-0.391,-0.778,-0.377,-0.839,-0.376,-0.688
